Experimental data: PubChem BioAssay
Records with an inconclusive call do not appear. Activity calls are given as the source filed them. Unless noted, the rule behind the calls is not given here.

Tests used:
[1] = growth inhibition of DIPG glioma cells, dose response, cell-based, SU-DIPG-XVII, MIPE5.0, CellTiter-Glo, qHTS (AID 1347060; cut-off not given, nearly all actives have AC50 up to about 26 µM;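 for AC50: cells exposed to compound for 48 hours before viability readout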); settings: SU-DIPG-XVII viability, CellTiter-Glo ATP luminescence
[2] = viability loss in pontine glioma line – cell-based, SU-DIPG-XXV, MIPE5.0, CellTiter-Glo, qHTS, dose response (AID 1347065; cut-off not given, nearly all actives have AC50 up to about 26 µM;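 note: cells exposed to compound for 48 hours before ATP readout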); settings: CellTiter-Glo ATP luminescence
[3] = LFS_MB_P medulloblastoma growth inhibition, cell-based, chromothripsis tumors, cisplatin or BGB combos (AID 1671449; in the data active = inhibition above about 80%;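 note: cells exposed for 96 hours; 0% = vehicle DMSO and 100% = killing by high DMSO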); settings: LFS_MB_P medulloblastoma cells
[4] = HDN33 neuroblastoma growth inhibition, cell-based, chromothripsis tumors, cisplatin or BGB combos (AID 1671450; in the data active = inhibition above about 80%;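 note: cells exposed to compound for four days; 0% = vehicle DMSO and 100% = cell killing by high DMSO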); settings: HDN33 neuroblastoma cells, stronger effect = higher value
[5] = LFS_MB_1R medulloblastoma cell growth inhibition, synergistic combos for chromothripsis tumors, cisplatin or BGB combos (AID 1671452; in the data active = inhibition above about 80%;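 note: cells exposed for 96 hours before readout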); settings: LFS_MB_1R medulloblastoma cells, stronger effect = higher value
[6] = HTB85 osteosarcoma cell growth inhibition, synergistic combos for chromothripsis tumors, BGB or cisplatin IC20 combos (AID 1671453; in the data active = inhibition above about 80%;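 note: cells exposed for 96 hours before readout; 0% = vehicle DMSO and 100% = high DMSO killing control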); settings: HTB85 osteosarcoma cells, drug combinations, stronger effect = higher value
[7] = MDA-MB-436 breast carcinoma cell growth inhibition, synergistic combos for chromothripsis tumors, BGB or cisplatin combos (AID 1671458); settings: MDA-MB-436 breast carcinoma growth inhibition, drug combinations, stronger effect = higher value;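 note: cells exposed for 96 hours; 0% = vehicle DMSO and 100% = killing by high DMSO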
[8] = growth inhibition of BT084 medulloblastoma cells, cell-based, ICGC_MB145, cisplatin and BGB IC40 combos (AID 1671461; in the data active = inhibition above about 80%;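 note: cells exposed to drugs for 96 hours; 0% = vehicle DMSO and 100% = high DMSO full killing control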); settings: drug combinations, stronger effect = higher value
[9] = growth inhibition of RCMB18 medulloblastoma cells, cell-based, cisplatin and BGB IC40 combos (AID 1671462; in the data active = inhibition above about 80%;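 note: cells exposed to compound for four days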); settings: stronger effect = higher value
[10] = growth inhibition of CRL1545 osteosarcoma cells, cell-based, cisplatin and BGB IC20 combos (AID 1671464; in the data active = inhibition above about 80%;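 note: cells exposed to compound for 96 hours before readout; 0% = vehicle DMSO and 100% = high DMSO killing control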); settings: stronger effect = higher value
[11] = SU-DIPG-VI glioma cell viability, MIPE4.0 library, CellTiter-Glo luminescence, qHTS (AID 1347066; cut-off not given, nearly all actives have AC50 up to about 30 µM;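 note: cells exposed to compound for 48 hours before readout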); settings: CellTiter-Glo ATP luminescence
[12] = growth inhibition of DIPG glioma cells, dose response, cell-based, SU-DIPG-XIII, MIPE5.0, CellTiter-Glo, qHTS (AID 1347064; cut-off not given, nearly all actives have AC50 up to about 23 µM;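 for AC50: cells exposed to compound for 48 hours before the viability read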); settings: SU-DIPG-XIII viability, CellTiter-Glo ATP luminescence
[13] = SU-DIPG-XXV glioma cell viability, MIPE5.0 library, qHTS (AID 1347068; cut-off not given, nearly all actives have IC50 up to about 30 µM;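 for IC50: cells exposed to compound for 48 hours before viability readout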)
[14] = reducers of polyQ inclusions in PC12 cells, cell-based, NGF-treated PC12, GFPQ80 (AID 1614); settings: PC12 NGF-treated GFP-polyQ80 inclusion reduction;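 note: lower means fewer inclusions and 0 means no inclusions at all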
[15] = circadian clock period modulators, cell-based, LOPAC library, luminescence reporter (AID 2774); settings: circadian reporter cells, at 7 µM, actives lie on both sides;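 note: values are relative to mean of DMSO wells on each plate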
[16] = system: Hepatitis C virus NS3 helicase; assay: HCV NS3 helicase inhibitors, primary screen, biochemical, fluorescence polarization, LOPAC1280 library (AID 687035; in the data active = inhibition above about 37%); settings: Purified HCV NS3 helicase, Cy5-dT15 ssDNA binding fluorescence polarization; stronger effect = higher value; concentration not given here
[17] = Cy5 fluorescence quenching or enhancement artefacts, artefact control for HCV NS3 helicase inhibitor project, biochemical, LOPAC1280 (AID 687037); settings: Cy5-DNA-NS3h complex fluorescence interference counterscreen
[18] = system: Aerobactin synthetase IucA (Klebsiella pneumoniae); assay: IucA aerobactin synthetase inhibitors, biochemical, Tocris library, absorbance (AID 1345561); settings: purified IucA enzyme assay, absorbance (OD) read-out; stronger effect = lower value;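 tested at 8 µM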;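 note: 100% = enzyme without compound and 0% = no enzyme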
[19] = phospholipid biosynthesis inhibitors in animal cells, primary screen, cell-based, LOPAC library, screen 4 (AID 1347384); settings: phospholipid biosynthesis inhibition screen, at 10 µM
[20] = hESC survival regulators, cell-based (AID 493140); settings: human embryonic stem cell survival screen; stronger effect = higher value;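 note: cells exposed to compounds for four days before counting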
[21] = measured here: combination with BGB IC40, at 0.05 µM
[22] = measured here: with BGB IC20 combination, at 0.5 µM
[23] = measured here: with cisplatin IC20 combination, at 0.5 µM
[24] = measured here: combination with cisplatin, at 0.5 µM

For `N=c1ccn2c(n1)O[C@H]1[C@H](O)[C@@H](CO)O[C@H]12`, the AC50 [1] was 1180 nM (active), the outcome [2] was “inactive” and the inhibition ([3]; at 0.5 µM, stronger effect = higher value) was -28.5% (inactive). It also gave an inhibition ([3]; measured here: combination with BGB IC20, at 0.005 µM) of -22.6%, an inhibition ([3]; measured here: combination with BGB IC40, at 0.005 µM) of -23.7% and an inhibition [3, 21] of -32.2%. For the same compound, the inhibition ([3]; measured here: combination with cisplatin, at 0.5 µM, stronger effect = higher value) was -58.3%, the inhibition ([3]; measured here: combination with cisplatin, at 5 µM, stronger effect = higher value) was 86.6% and the inhibition ([4]; BGB combo, at 5 µM) was 85.1%. The inhibition ([4]; at 0.5 µM) was 76.6% (inactive), the inhibition ([4]; cisplatin combo, at 5 µM) was 80.9% and the inhibition [4, 22] was 82.4%. The inhibition [4, 23] was 69.1%, the inhibition ([4]; single agent, at 5 µM) was 81.4% and the inhibition ([5]; at 0.5 µM) was -7.06% (inactive). It also gave an inhibition [5, 21] of -18.8%, an inhibition [5, 24] of 43.5% and an inhibition ([5]; measured here: combination with cisplatin, at 5 µM) of 68.2%. For the same compound, the inhibition ([6]; at 0.5 µM) was 32.7% (inactive), the inhibition ([6]; measured here: with BGB IC20, at 0.5 µM) was 1.49% and the inhibition ([6]; measured here: with BGB IC20, at 5 µM) was 23.6%. The inhibition ([6]; measured here: with cisplatin IC20, at 0.5 µM) was 44.8%, the inhibition ([6]; measured here: with cisplatin IC20, at 5 µM) was 50.9% and the inhibition ([6]; single agent, at 5 µM) was 64.3%. The inhibition ([7]; at 0.5 µM) was 14% (inactive), the inhibition ([7]; measured here: BGB combination, at 0.5 µM) was 5.47% and the inhibition ([7]; measured here: BGB combination, at 5 µM) was 33.7%. The inhibition ([7]; measured here: cisplatin combination, at 0.5 µM) was 0.616%, the inhibition ([7]; measured here: cisplatin combination, at 5 µM) was 57.3% and the inhibition ([8]; at 0.5 µM) was -29.7% (inactive). For the same compound, the inhibition ([8]; cisplatin combination, at 0.5 µM) was 2.2%, the inhibition ([8]; cisplatin combination, at 5 µM) was 58.5% and the inhibition ([8]; measured here: BGB IC40 combination 0.05 uM, at 0.05 µM) was -14%. For the same compound, the inhibition ([8]; single agent, at 5 µM) was -28.9%, the inhibition ([9]; at 0.5 µM) was -18% (inactive) and the inhibition ([9]; cisplatin combo, at 5 µM) was 61%. It also gave an inhibition ([9]; measured here: BGB IC40 combination, at 0.05 µM) of -21.5%, an inhibition [9, 24] of 11.8% and an inhibition ([9]; single agent, at 5 µM) of -26.3%. The inhibition ([10]; at 0.5 µM) was -32.9% (inactive), the inhibition [10, 22] was -44.9% and the inhibition [10, 23] was -29.7%. It also gave an inhibition ([10]; single agent, at 0.05 µM) of -73.2% and an inhibition ([10]; single agent, at 5 µM) of 23.2%.
In the case of `COC1=C(OC)C(=O)C(C/C=C(\C)CC/C=C(\C)CC/C=C(\C)CC/C=C(\C)CC/C=C(\C)CC/C=C(\C)CC/C=C(\C)CC/C=C(\C)CC/C=C(\C)CCC=C(C)C)=C(C)C1=O`, the outcome [11] is reported as “inactive”.
With `COc1cc([C@@H]2c3cc4c(cc3[C@H](O)[C@H]3COC(=O)[C@@H]23)OCO4)cc(OC)c1OC` the AC50 [1] was 525 nM (active), the AC50 [12] was 2630 nM (active) and the AC50 [2] was 742 nM (active). The IC50 [13] was 934 nM (active).
With `O=C(O)c1cc(=O)c2ccccc2[nH]1` the inclusion score [14] was 2, the period change [15] was 0.025 h (inactive) and the inhibition [16] was -6% (inactive). The fluorescence ratio (interference) [17] was 1 (inactive), the remaining activity [18] was 94.6% (inactive) and the outcome [19] was “inactive”.
With `O=C(O)C1=CCNCC1` the inclusion score [14] was 2, the period change [15] was 0.375 h (inactive) and the inhibition [16] was -3% (inactive). The fluorescence ratio (interference) [17] was 1 (inactive), the remaining activity [18] was 102% (inactive) and the outcome [19] was “inactive”.
In the case of `CC1(C)[C@@H](O[C@H]2O[C@H](C(=O)O)[C@@H](O)[C@H](O)[C@H]2O[C@@H]2O[C@H](C(=O)O)[C@@H](O)[C@H](O)[C@H]2O)CC[C@]2(C)[C@H]3C(=O)C=C4[C@@H]5C[C@@](C)(C(=O)O)CC[C@]5(C)CC[C@@]4(C)[C@]3(C)CC[C@@H]12`, the outcome [11] is reported as “inactive”.
In the case of `O=C(/C=C/c1ccc(O)c(O)c1)O[C@H](Cc1ccc(O)c(O)c1)C(=O)O`, the remaining activity [18] is reported as 105% (inactive).
For `CCC(=O)NCC[C@@H]1CCc2ccc3c(c21)CCO3`, the outcome [1] was “inactive”, the outcome [12] was “inactive” and the outcome [2] was “inactive”. The outcome [11] was “inactive” and the outcome [13] was “inactive”.
For `C=C1CC[C@@H]2[C@](C)(CO)[C@H](O)CC[C@@]2(C)[C@@H]1C/C=C1/C(=O)OC[C@H]1O`, the AC50 [1] was 16600 nM (active), the AC50 [12] was 20900 nM (active) and the AC50 [2] was 11800 nM (active). The IC50 [13] was 20900 nM (active).
For `COc1ccc(CCC(=O)c2c(O)cc(O[C@@H]3O[C@H](CO)[C@@H](O)[C@H](O)[C@H]3O[C@@H]3O[C@@H](C)[C@H](O)[C@@H](O)[C@H]3O)cc2O)cc1O`, the outcome [11] was “inactive”.
For `CC(C)(O)CC[C@@H](O)[C@](C)(O)[C@H]1CC[C@@]2(O)C3=CC(=O)[C@@H]4C[C@@H](O)[C@@H](O)C[C@]4(C)[C@H]3CC[C@]12C`, the outcome [1] was “inactive”, the outcome [12] was “inactive” and the outcome [2] was “inactive”. The outcome [11] was “inactive” and the outcome [13] was “inactive”.
For `C[C@H]1C[C@H]2[C@@H]3CCC4=CC(=O)C=C[C@]4(C)[C@@]3(F)[C@@H](O)C[C@]2(C)[C@@]1(O)C(=O)CO`, the survival [20] was 9.67 (inactive) and the outcome [11] was “inactive”.
With `CC1(C)[C@@H](O)CC[C@]2(C)[C@H]3C(=O)C=C4[C@@H]5C[C@@](C)(C(=O)O)CC[C@]5(C)CC[C@@]4(C)[C@]3(C)CC[C@@H]12` the outcome [1] was “inactive”, the outcome [11] was “inactive” and the outcome [13] was “inactive”.
